Laboratory results taken from PubChem BioAssay (Tox21).
Where “and” joins values, the source holds several entries; their conditions need not be identical. Identical values can stand only once. Records with an inconclusive call do not appear. More than one record can exist for a structure, and the calls need not agree. Calls of active or inactive are those of the source. The call rests on the fitted dose curve; in most records, active means well fitted curve in the direction sought with a large enough effect in the repeat runs; inconclusive means weak or mixed curves; inactive means no such curve, though single readings can be large; an effect the other way counts as inactive or inconclusive.

Tests used:
[1] = A CellTox Green Cytotoxicity Assay to monitor cytotoxicity in HEK293 cells - 40 hour (AID 1224871); further: nearly all actives have a fitted effect of over 45% in size; further: potency means the concentration at half of the fitted maximal effect
Procedure, shortened: (§1)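 Homogeneous no-lysis format: HEK293 cell suspension mixed with CellTox Green reagent, seeded, incubated 5 h at 37 C/5% CO2, then dosed by pintool with compound in DMSO.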

[2] = qHTS RealTime-Glo MT Cell Viability Assay in HEK293 cells - 16 hour (AID 1224872); further: nearly all actives have a fitted effect of over 50% in size; further: potency means the concentration at half of the fitted maximal effect
Procedure, shortened: (§2)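 Viability tracked continuously by luminescence as live cells reduce a prosubstrate for NanoLuc; HEK293 cells preincubated 5 h, compound-treated at 37 C, and read at 0, 8, 16, 24, 32 and 40 h.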

[3] = qHTS RealTime-Glo MT Cell Viability Assay in HepG2 cells - 8 hour (AID 1224873); further: nearly all actives have a fitted effect of over 55% in size
Procedure, shortened: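 Real-time viability: cells seeded at 600 per well together with NanoLuc and cell-permeant prosubstrate, compounds added after 5 h incubation. Luminescence tracked at 0, 8, 16, 24, 32 and 40 h of exposure.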

[4] = qHTS RealTime-Glo MT Cell Viability Assay in HEK293 cells - 40 hour (AID 1224874); details: RealTime-Glo luminescence; max response: stronger effect = lower value; further: nearly all actives have a fitted effect of over 50% in size; further: potency means the concentration at half of the fitted maximal effect
Procedure, shortened: (§3)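 Measured as luminescence from the same continuously cultured HEK293 wells at successive time points (0, 8, 16, 24, 32, 40 h) after compound addition. Reagent present from seeding; dosing at 5 h; incubation 37 C.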

[5] = A CellTox Green Cytotoxicity Assay to monitor cytotoxicity in HEK293 cells - 24 hour (AID 1224875); further: series mostly up to about 77 µM; nearly all actives have a fitted effect of over 45% in size
Procedure, shortened: as §1

[6] = A CellTox Green Cytotoxicity Assay to monitor cytotoxicity in HepG2 cells - 16 hour (AID 1224876); further: nearly all actives have a fitted effect of over 45% in size
Procedure, shortened: (§4)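 Fluorescent DNA-binding dye, 600 HepG2 cells/well, 5 h preincubation then compound in DMSO; same plates read at 0–40 h, 37 C.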

[7] = qHTS RealTime-Glo MT Cell Viability Assay in HepG2 cells - 32 hour (AID 1224877); further: nearly all actives have a fitted effect of over 55% in size
Procedure, shortened: (§5)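 Viability was tracked continuously by NanoLuc luminescence from prosubstrate reduced by living HepG2 cells, at successive time points over 40 h of compound exposure. Cells with reagent were preincubated 5 h at 37 °C before compound addition.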

[8] = A CellTox Green Cytotoxicity Assay to monitor cytotoxicity in HepG2 cells - 24 hour (AID 1224878); further: nearly all actives have a fitted effect of over 45% in size
Procedure, shortened: as §4

[9] = A CellTox Green Cytotoxicity Assay to monitor cytotoxicity in HepG2 cells - 40 hour (AID 1224879); further: nearly all actives have a fitted effect of over 40% in size
Procedure, shortened: as §4

[10] = qHTS RealTime-Glo MT Cell Viability Assay in HEK293 cells - 0 hour (AID 1224880)
Procedure, shortened: as §3

[11] = A CellTox Green Cytotoxicity Assay to monitor cytotoxicity in HEK293 cells - 32 hour (AID 1224881); further: nearly all actives have a fitted effect of over 40% in size; further: potency means the concentration at half of the fitted maximal effect
Procedure, shortened: as §1

[12] = A CellTox Green Cytotoxicity Assay to monitor cytotoxicity in HepG2 cells - 0 hour (AID 1224882); further: nearly all actives have a fitted effect of over 35% in size
Procedure, shortened: as §4

[13] = A CellTox Green Cytotoxicity Assay to monitor cytotoxicity in HepG2 cells - 32 hour (AID 1224883); further: nearly all actives have a fitted effect of over 50% in size
Procedure, shortened: as §4

[14] = A CellTox Green Cytotoxicity Assay to monitor cytotoxicity in HEK293 cells - 8 hour (AID 1224884); further: nearly all actives have a fitted effect of over 35% in size
Procedure, shortened: as §1

[15] = qHTS RealTime-Glo MT Cell Viability Assay in HepG2 cells - 16 hour (AID 1224885); further: nearly all actives have a fitted effect of over 50% in size
Procedure, shortened: as §5

[16] = qHTS RealTime-Glo MT Cell Viability Assay in HEK293 cells - 24 hour (AID 1224886); further: nearly all actives have a fitted effect of over 50% in size; further: potency means the concentration at half of the fitted maximal effect
Procedure, shortened: as §2

[17] = qHTS RealTime-Glo MT Cell Viability Assay in HEK293 cells - 8 hour (AID 1224887); further: nearly all actives have a fitted effect of over 50% in size; further: potency means the concentration at half of the fitted maximal effect
Procedure, shortened: as §3

[18] = A CellTox Green Cytotoxicity Assay to monitor cytotoxicity in HEK293 cells - 16 hour (AID 1224888); further: nearly all actives have a fitted effect of over 35% in size
Procedure, shortened: as §1

[19] = qHTS RealTime-Glo MT Cell Viability Assay in HepG2 cells - 0 hour (AID 1224889); further: nearly all actives have a fitted effect of over 50% in size
Procedure, shortened: as §5

[20] = A CellTox Green Cytotoxicity Assay to monitor cytotoxicity in HepG2 cells - 8 hour (AID 1224890); further: nearly all actives have a fitted effect of over 45% in size
Procedure, shortened: as §4
On the % scale 0 is the no-effect control and ±100 the full control effect.

Cc1ccc(N)cc1C
inactive: Potency [1] | Potency [2] | Potency [3] | max response [4] 13.4% | Potency [5] | Potency [6] | Potency [7] | Potency [8] | Potency [9] | Potency [10] | Potency [11] | Potency [12] | Potency [13] | Potency [14] | Potency [15] | Potency [16] | Potency [17] | Potency [18] | Potency [19] | Potency [20]

C[C@]12CC[C@H]3[C@@H](CCC4=CC(=O)CC[C@@H]43)[C@@H]1CC[C@@H]2OC(=O)CCC1CCCCC1
inactive: Potency [1] | Potency [2] | Potency [3] | max response [4] -18.6% | Potency [5] | Potency [6] | Potency [7] | Potency [8] | Potency [9] | Potency [10] | Potency [11] | Potency [12] | Potency [13] | Potency [14] | Potency [15] | Potency [16] | Potency [17] | Potency [18] | Potency [19] | Potency [20]

Cc1ccccc1CCl
inactive: Potency [1] | Potency [2] | Potency [3] | max response [4] -6.69% | Potency [5] | Potency [6] | Potency [7] | Potency [8] | Potency [9] | Potency [10] | Potency [11] | Potency [12] | Potency [13] | Potency [14] | Potency [15] | Potency [16] | Potency [17] | Potency [18] | Potency [19] | Potency [20]

CCCCCCC#N
inactive: Potency [1] | Potency [2] | Potency [3] | max response [4] 1.28% | Potency [5] | Potency [6] | Potency [7] | Potency [8] | Potency [9] | Potency [10] | Potency [11] | Potency [12] | Potency [13] | Potency [14] | Potency [15] | Potency [16] | Potency [17] | Potency [18] | Potency [19] | Potency [20]

CCBr
inactive: Potency [1] | Potency [2] | Potency [3] | max response [4] 6.85% | Potency [5] | Potency [6] | Potency [7] | Potency [8] | Potency [9] | Potency [10] | Potency [11] | Potency [12] | Potency [13] | Potency [14] | Potency [15] | Potency [16] | Potency [17] | Potency [18] | Potency [19] | Potency [20]

CCOP(=S)(OCC)Oc1nc(Cl)c(Cl)cc1Cl
19.5 µM (active) and inactive: Potency [17]
39 µM (active) and inactive: Potency [11]
active: Potency [4] 24.6 µM
34.8 µM (active) and inactive: Potency [1]
inactive: Potency [3] | max response [4] -11.7% | Potency [6] | Potency [7] | Potency [8] | Potency [9] | Potency [10] | Potency [12] | Potency [13] | Potency [15] | Potency [19] | Potency [20]
21.9 µM (active) and inactive: Potency [2] | Potency [16]

Brc1ccccc1
inactive: Potency [1] | Potency [2] | Potency [3] | max response [4] -2.8% | Potency [5] | Potency [6] | Potency [7] | Potency [8] | Potency [9] | Potency [10] | Potency [11] | Potency [12] | Potency [13] | Potency [14] | Potency [15] | Potency [16] | Potency [17] | Potency [18] | Potency [19] | Potency [20]

C=CCN1CC[C@]23c4c5ccc(O)c4O[C@H]2C(=O)CC[C@@]3(O)[C@H]1C5
inactive: Potency [1] | Potency [2] | Potency [3] | max response [4] -0.323% | Potency [5] | Potency [6] | Potency [7] | Potency [8] | Potency [9] | Potency [10] | Potency [11] | Potency [12] | Potency [13] | Potency [14] | Potency [15] | Potency [16] | Potency [17] | Potency [18] | Potency [19] | Potency [20]

CCOP(=O)(OCC)SCCSCC
inactive: Potency [1] | Potency [2] | Potency [3] | max response [4] 0.908% and 6.69% | Potency [5] | Potency [6] | Potency [7] | Potency [8] | Potency [9] | Potency [10] | Potency [11] | Potency [12] | Potency [13] | Potency [14] | Potency [15] | Potency [16] | Potency [17] | Potency [18] | Potency [19] | Potency [20]

ClC=C(Cl)Cl
inactive: Potency [1] | Potency [2] | Potency [3] | max response [4] 18.6% | Potency [5] | Potency [6] | Potency [7] | Potency [8] | Potency [9] | Potency [10] | Potency [11] | Potency [12] | Potency [13] | Potency [14] | Potency [15] | Potency [16] | Potency [17] | Potency [18] | Potency [19] | Potency [20]

NC(=O)C(Cl)(Cl)Cl
inactive: Potency [1] | Potency [2] | Potency [3] | max response [4] 16.8% | Potency [5] | Potency [6] | Potency [7] | Potency [8] | Potency [9] | Potency [10] | Potency [11] | Potency [12] | Potency [13] | Potency [14] | Potency [15] | Potency [16] | Potency [17] | Potency [18] | Potency [19] | Potency [20]

CCO[C@H]1O[C@@H]2OC3(C)CC[C@H]4[C@H](C)CC[C@@H]([C@H]1C)[C@@]24OO3
inactive: Potency [1] | Potency [2] | Potency [3] | max response [4] -21.5% | Potency [5] | Potency [6] | Potency [7] | Potency [8] | Potency [9] | Potency [10] | Potency [11] | Potency [12] | Potency [13] | Potency [14] | Potency [15] | Potency [16] | Potency [17] | Potency [18] | Potency [19] | Potency [20]

C=CC(=O)OC(C)(C)C
inactive: Potency [1] | Potency [2] | Potency [3] | max response [4] 13.5% | Potency [5] | Potency [6] | Potency [7] | Potency [8] | Potency [9] | Potency [10] | Potency [11] | Potency [12] | Potency [13] | Potency [14] | Potency [15] | Potency [16] | Potency [17] | Potency [18] | Potency [19] | Potency [20]
